Test [1] concerns the target Lysosomal acid glucosylceramidase (Homo sapiens) (UniProt P04062). The test is described as follows: Glucocerebrosidase-p2 (AID 348; in the data active means potency below about 10 µM; further: potency means the concentration at half of the fitted maximal effect). Conditions: purified GBA, blue fluorogenic substrate, 40 min. Summed up: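 Normal human glucocerebrosidase (0.2 nM) with blue fluorogenic substrate (80 uM final) in citrate/phosphate pH 5.9 with 10mM sodium taurocholate, 0.01% tween-20; 40 min RT, NaOH/glycine stop; fluorescence Ex 365/Em 440; AC50 from a titration from 0.6 nM upwards.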

A short description of test [2]: AP1 Signaling Pathway (AID 357; active means well fitted curve in either direction with a large enough effect, not every such curve was filed as active;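 further: ME-180 reporter cells stimulated with EGF at its EC50 level; on the % scale 0 is the no-effect control and ±100 the full control effect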). Conditions: ME-180 AP-1-bla reporter, EGF-induced, beta-lactamase ratio, 5 h; at 7.69 µM (top of the series) unless noted. In a few lines:
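In this screen, ME-180 cells in Opti-MEM with 0.5% dialyzed FBS received EC50 EGF and compound titrations for 5 h. AP-1 reporter beta-lactamase was detected via CCF4 ratio, giving AC50 for positive and negative modulators.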

Test [3] deals with Cytochrome P450 1A2 (Homo sapiens) (UniProt P05177). The test is described as follows: p450-cyp1a2 (AID 410; calls by dose curve; further: potency means the concentration at half of the fitted maximal effect;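 on activity change, negative = inhibition: -100% = full effect of reference inhibitor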). Conditions: recombinant CYP1A2, luciferin-ME demethylation, luminescence; series mostly up to 57 µM. In a few lines:
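20nM CYP1A2, 100uM Luciferin-ME (=Km), 100mM KPO4; cpd 10 min RT; +NADPH regen, 60 min RT; stop/detect 20 min; luminescence. Normalized to furafylline 57 uM = full inhibition.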

Test [4] in a line: NFAT Signaling Pathway (AID 444; active means well fitted curve in either direction with a large enough effect, not every such curve was filed as active;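 further: carbachol stimulus at about its EC50 of 1 µM final; on the % scale 0 is the no-effect control and ±100 the full control effect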). Conditions: Jurkat NFAT-bla M1, carbachol, beta-lactamase ratio, 5 h; at 7.69 µM (top of the series) unless noted. In a few lines:
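Read-out: CCF4 FRET ratio (460 nm/530 nm) after 1 h RT dye loading, used for %activity and AC50 from titration series. Cells: Jurkat NFAT-β-lactamase/M1 line, treated with compound plus 1 uM carbachol for 5 h, 37 °C.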

A short description of test [5]: Stat Signaling Pathway (AID 446; active means well fitted curve in either direction with a large enough effect, not every such curve was filed as active;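 further: ME-180 cervical cancer cells given 40 pM IL-6 alongside compound; SIE-controlled beta-lactamase reporter measured as 460/530 nm FRET emission ratio; on the % scale 0 is the no-effect control and ±100 the full control effect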). Particulars: ME-180 (cervical carcinoma) SIE beta-lactamase reporter, IL-6 stimulated, 5 h; at 7.69 µM (top of the series) unless noted. In a few lines:
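Emission at 460 and 530 nm (excitation 405 nm) reports SIE-controlled beta-lactamase in ME-180 cells. Cells received compound with 40 pM IL-6 for 5 hrs at 37 C; data scaled between 300 pM IL-6 and 125 nM JAK-inhibitor controls.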

Test [6] has as its target Glucocorticoid receptor (Homo sapiens) (UniProt P04150). Nature of the test: GR-GFP Redistribution (AID 450;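 active means compounds whose dose series gives a full or clear partial fitted curve of increased nuclear translocation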; further: potency means the concentration at half of the fitted maximal effect). Particulars: U2OS GR-GFP nuclear translocation, laser cytometry, 2 h.
For test [7] the target is unchanged. Nature of the test: GR-EFC Redistribution (AID 451; calls by dose curve; further: potency means the concentration at half of the fitted maximal effect). Conditions: CHO-K1 GR-EFC translocation, beta-gal luminescence, 2 h. In a few lines: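 Translocation of GR-ED fusion to nuclear EA restores b-gal, read by luminescence after 1 h room-temperature detection. Engineered CHO-K1 biosensor cells, 1,000/well, exposed 2 h at 37 C to titrations up to 46 uM final.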

The target in test [8] is Mitogen-activated protein kinase 10 (Mus musculus) (UniProt Q61831). The test is described as follows: JNK3 AlphaScreen Assay (AID 530; active means well fitted curve in either direction with a large enough effect, not every such curve was filed as active;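 further: kinase came from lysate of stimulated human HepG2 cells; signal reports phosphorylation of biotinylated GST-cJun 1-79 at Ser73 with 10 µM ATP; on the % scale 0 is the no-effect control and ±100 the full control effect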). Conditions: JNK3 lysate, c-Jun phosphorylation; series mostly up to 57.1 µM. Summed up: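 Kinase buffer: 20 mM Tris-HCl pH 7.6, 10 mM MgCl2, 1 mM DTT, 0.1 mM Na3VO4, 0.01% Tween-20; ATP 10 uM. Substrate biotin-GST-cJun(1-79), enzyme from activated HepG2 lysates. Detection by Ser73 phospho-antibody AlphaScreen.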
A general note: Bead proximity is the source of the signal in Alpha formats.

Test [9] has as its target 3',5'-cyclic-AMP phosphodiesterase 4B (Homo sapiens) (UniProt Q07343). Nature of the test: qHTS Assay for Inhibitors of PDE-IV (AID 607; active means well fitted activation curve with a large enough effect in the main read-out, with a control signal flat, not every such curve was filed as active; further: % of control where 0% means no effect). Conditions: HEK293 ACTOne CNG channel cells, membrane potential fluorescence; series mostly up to 22.9 µM. Summed up:
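The readout is membrane depolarisation from a cAMP-sensing CNG channel, detected with a potential dye at ex 535/em 590. Cells were HEK293-derived (endogenous PDE-IV) at 1000 cells/well, titrated up to 22.9 uM final.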
(In general: In qHTS, concentration-response curves come from the screen itself.)

Test [10] has as its target Dual specificity protein kinase CLK4 (Homo sapiens) (UniProt Q9HAZ1). The test is described as follows: qHTS Assay for Inhibitors of CDC-like Kinase 4 (Kinase-Glo Assay) (AID 1770). Further: on the % scale 0 is the no-effect control and ±100 the full control effect; nearly all actives have a fitted effect of over 65% in size. Conditions: recombinant Clk4, Kinase-Glo ATP depletion luminescence; series mostly up to 66.7 µM. In a few lines: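 Inhibition was judged from remaining ATP, measured by Ultra-Glo luciferase bioluminescence after Clk4 (25 nM) had acted on RS peptide at 1 uM ATP for 4.5 hours, room temperature.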

For test [11] the target is unchanged. Nature of the test: qHTS Assay for Inhibitors of CDC-like Kinase 4 (ADP-Glo Assay) (AID 1771). Further: on the % scale 0 is the no-effect control and ±100 the full control effect; nearly all actives have a fitted effect of over 70% in size. Conditions: recombinant CLK4, ADP-Glo luminescence; series mostly up to 80 µM. Summed up: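 25 nM Clk4, 100 uM RS peptide, 1 uM ATP (final); 2 mM MgCl2, 0.5 mM EGTA, 2.5 mM DTT, 0.01% Triton X-100; 1 hr RT. ADP-Glo readout: ATP depletion 45 min, conversion/luciferase 30 min, luminescence.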

For test [12] the target is unchanged. The test is described as follows: qHTS Assay for Inhibitors of CDC-like Kinase 4 (ADP-FP Assay) (AID 1795).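 Further: recombinant human CLK4 phosphorylating RS repeat peptide at 1 µM ATP; on the % scale 0 is the no-effect control and ±100 the full control effect; nearly all actives have a fitted effect of over 60% in size.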 Conditions: Transcreener ADP fluorescence polarization; series mostly up to 50 µM. Summed up:
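Inhibition of ADP formation by 6.25 nM Clk4 is measured using 1 uM ATP and 100 uM RS repeat peptide over one hour. Produced ADP displaces a fluorescent tracer from antibody, lowering polarization.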

Test [13] concerns the target Ubiquitin carboxyl-terminal hydrolase 1 (Homo sapiens) (UniProt O94782). Nature of the test: Inhibitors of USP1/UAF1: Pilot qHTS (AID 504865).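 Further: rhodamine fluorescence freed from ubiquitin-rhodamine substrate followed over time; top concentration of the series differs between compounds; on the % scale 0 is the no-effect control and ±100 the full control effect; nearly all actives have a fitted effect of over 35% in size.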 Particulars: purified USP1/UAF1, Ub-rhodamine cleavage fluorescence; series mostly up to 54.9 µM. In a few lines: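 Kinetic fluorescence assay: 1nM USP1/UAF1, 15 min compound preincubation, then 150nM Ub-Rho; 480/540 nm.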
Test [14] can be described thus: Primary qHTS for small molecule stabilizers of the endoplasmic reticulum resident proteome: Secreted ER Calcium Modulated Protein (SERCaMP) assay (AID 1508630). Further: on the % scale 0 is the no-effect control and ±100 the full control effect. Conditions: SH-SY5Y GLuc-SERCaMP (Gaussia luciferase released on ER calcium loss) secretion, thapsigargin, luminescence; series mostly up to 38.4 µM. In a few lines:
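The SH-SY5Y reporter protocol was run at 3 concentrations up to 38.3 uM (primary) or 11 concentrations (follow-up): 16 h compound, 100 nM thapsigargin for 4 h, then extracellular luciferase luminescence.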

For test [15], the target named is Cytochrome P450 3A4 (Homo sapiens) (UniProt P08684). Nature of the test: qHTS Assay for Inhibitors and Substrates of Cytochrome P450 3A4 (AID 884). Further: nearly all actives have a fitted effect of over 50% in size. Further: potency means the concentration at half of the fitted maximal effect. Conditions: recombinant CYP3A4, Luciferin-PPXE luminescence; series mostly up to 57.1 µM. In a few lines: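 Luminescent readout of luciferin produced by CYP3A4 (20 nM) dealkylation of Luciferin-PPXE, 25 uM (its KM). NADPH-driven reaction ran 60 min at RT after 10 min compound preincubation; data scaled to 57 uM ketoconazole as 100% inhibition.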

Test [16] shares this target. Nature of the test: qHTS Assay for Activators of Cytochrome P450 3A4 (AID 885). Further: nearly all actives have a fitted effect of over 65% in size. Particulars: recombinant CYP3A4, Luciferin-PPXE luminescence, 60 min; series mostly up to 57.1 µM. Summed up: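 Activators are scored by enhanced luminescence from CYP3A4 conversion of luciferin-PPXE (25uM, equal to KM) to luciferin, after 60 min at RT with an NADPH-regenerating system.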

In test [17] the target is Cytochrome P450 2D6 (Homo sapiens) (UniProt P10635). The test is described as follows: qHTS Assay for Inhibitors and Substrates of Cytochrome P450 2D6 (AID 891). Further: potency means the concentration at half of the fitted maximal effect; nearly all actives have a fitted effect of over 60% in size. Particulars: recombinant CYP2D6, luciferin-ME EGE luminescence; series mostly up to 57.1 µM. In a few lines: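 Luminescent read-out of luciferin formed by 5 nM human CYP2D6 demethylating 30 uM Luciferin-ME EGE (Km level) over 60 min at room temperature after NADPH regeneration addition. Data normalized to full inhibition by 1.43 uM quinidine.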

Test [18] has as its target Cytochrome P450 2C19 (Homo sapiens) (UniProt P33261). The test is described as follows: qHTS Assay for Inhibitors and Substrates of Cytochrome P450 2C19 (AID 899). Further: potency means the concentration at half of the fitted maximal effect; nearly all actives have a fitted effect of over 60% in size. Conditions: recombinant CYP2C19, luciferin-H EGE luminescence; series mostly up to 57.1 µM. Summed up: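 Luminescence readout of luciferin formed from 10uM Luciferin-H EGE (KM level) by 5 nM CYP2C19 in 50mM KPO4. 60 min NADPH-driven reaction at 37C after 10 min compound preincubation; data scaled to 57uM ketoconazole inhibition.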

Unmarked numbers belong to inactive results. Inconclusive results are not listed. The source made the active and inactive calls. Unless noted, the call rests on the fitted dose curve; in most records, active means well fitted curve in the direction sought with a large enough effect; inconclusive means small, poorly fitted or top-dose-only effect, or another doubt; inactive means no such curve, though single readings can be large; an effect the other way counts as inactive or inconclusive. Where only a bound is given, the exact number is not on record here.

Ubiquitin carboxyl-terminal hydrolase 1 (Homo sapiens), sequence (O94782 whole entry, looked up): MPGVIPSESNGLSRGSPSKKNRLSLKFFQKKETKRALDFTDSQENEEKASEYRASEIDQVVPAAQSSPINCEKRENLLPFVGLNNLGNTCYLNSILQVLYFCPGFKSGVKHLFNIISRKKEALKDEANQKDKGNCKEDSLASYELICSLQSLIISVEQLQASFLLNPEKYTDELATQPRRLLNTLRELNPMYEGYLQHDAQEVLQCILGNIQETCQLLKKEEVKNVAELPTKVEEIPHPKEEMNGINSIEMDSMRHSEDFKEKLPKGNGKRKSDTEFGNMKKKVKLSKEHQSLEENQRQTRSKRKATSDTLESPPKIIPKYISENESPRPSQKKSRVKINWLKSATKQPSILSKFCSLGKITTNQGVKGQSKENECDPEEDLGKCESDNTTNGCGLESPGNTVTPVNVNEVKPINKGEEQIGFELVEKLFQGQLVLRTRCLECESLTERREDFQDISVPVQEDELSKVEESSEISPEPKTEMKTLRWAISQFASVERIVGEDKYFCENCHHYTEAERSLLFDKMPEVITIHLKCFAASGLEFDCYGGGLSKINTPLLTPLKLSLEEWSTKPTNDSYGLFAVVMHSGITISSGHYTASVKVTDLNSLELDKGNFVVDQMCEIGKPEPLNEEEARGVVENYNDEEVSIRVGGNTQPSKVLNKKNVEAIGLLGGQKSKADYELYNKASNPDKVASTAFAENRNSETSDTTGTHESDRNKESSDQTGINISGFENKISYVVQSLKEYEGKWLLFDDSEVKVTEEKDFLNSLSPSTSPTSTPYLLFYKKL
Dual specificity protein kinase CLK4 (Homo sapiens), sequence (Q9HAZ1 whole entry, looked up): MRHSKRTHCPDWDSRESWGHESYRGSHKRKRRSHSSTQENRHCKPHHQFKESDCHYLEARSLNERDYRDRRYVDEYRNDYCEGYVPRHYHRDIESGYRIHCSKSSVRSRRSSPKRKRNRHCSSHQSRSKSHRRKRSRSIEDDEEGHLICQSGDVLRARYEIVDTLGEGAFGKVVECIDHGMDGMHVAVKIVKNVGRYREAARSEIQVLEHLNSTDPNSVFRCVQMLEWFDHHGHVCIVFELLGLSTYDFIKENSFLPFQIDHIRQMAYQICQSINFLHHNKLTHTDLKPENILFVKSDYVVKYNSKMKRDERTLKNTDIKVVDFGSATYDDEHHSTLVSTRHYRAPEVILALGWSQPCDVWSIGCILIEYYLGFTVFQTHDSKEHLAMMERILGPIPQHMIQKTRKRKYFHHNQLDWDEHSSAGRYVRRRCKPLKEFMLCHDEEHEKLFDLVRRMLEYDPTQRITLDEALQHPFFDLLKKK
3',5'-cyclic-AMP phosphodiesterase 4B (Homo sapiens), sequence (Q07343 whole entry, looked up): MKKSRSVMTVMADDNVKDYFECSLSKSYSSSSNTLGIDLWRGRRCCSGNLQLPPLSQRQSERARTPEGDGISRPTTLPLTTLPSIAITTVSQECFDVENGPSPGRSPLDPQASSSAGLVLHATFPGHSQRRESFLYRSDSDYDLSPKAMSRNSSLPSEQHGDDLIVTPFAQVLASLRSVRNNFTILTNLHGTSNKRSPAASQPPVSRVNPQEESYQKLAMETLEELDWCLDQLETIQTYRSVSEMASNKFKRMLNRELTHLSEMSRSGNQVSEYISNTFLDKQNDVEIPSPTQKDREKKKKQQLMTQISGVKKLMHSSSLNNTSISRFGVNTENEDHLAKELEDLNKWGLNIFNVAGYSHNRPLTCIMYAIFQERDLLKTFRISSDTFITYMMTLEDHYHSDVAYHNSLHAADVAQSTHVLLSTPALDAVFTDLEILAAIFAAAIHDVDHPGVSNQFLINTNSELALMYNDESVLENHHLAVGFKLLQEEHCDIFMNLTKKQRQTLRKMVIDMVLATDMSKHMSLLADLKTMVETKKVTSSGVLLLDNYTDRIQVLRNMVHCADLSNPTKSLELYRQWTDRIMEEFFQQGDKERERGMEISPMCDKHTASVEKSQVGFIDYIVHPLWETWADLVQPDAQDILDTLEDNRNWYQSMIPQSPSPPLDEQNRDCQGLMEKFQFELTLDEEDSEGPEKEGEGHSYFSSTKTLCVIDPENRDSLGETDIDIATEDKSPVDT
Cytochrome P450 3A4 (Homo sapiens), sequence (P08684 whole entry, looked up): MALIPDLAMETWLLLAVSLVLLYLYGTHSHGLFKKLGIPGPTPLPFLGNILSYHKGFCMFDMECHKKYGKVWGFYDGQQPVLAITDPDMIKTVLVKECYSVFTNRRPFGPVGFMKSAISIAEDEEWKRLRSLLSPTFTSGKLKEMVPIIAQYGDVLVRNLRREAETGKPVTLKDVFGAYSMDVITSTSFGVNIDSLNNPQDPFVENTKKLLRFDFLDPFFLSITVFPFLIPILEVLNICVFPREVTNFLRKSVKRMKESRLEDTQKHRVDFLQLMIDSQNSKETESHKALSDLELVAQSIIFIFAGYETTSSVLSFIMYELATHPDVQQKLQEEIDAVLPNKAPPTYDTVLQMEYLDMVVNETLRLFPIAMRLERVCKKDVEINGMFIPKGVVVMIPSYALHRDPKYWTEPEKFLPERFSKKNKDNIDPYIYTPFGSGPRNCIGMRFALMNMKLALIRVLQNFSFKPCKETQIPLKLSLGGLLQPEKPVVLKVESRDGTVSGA
Cytochrome P450 1A2 (Homo sapiens), sequence (P05177 whole entry, looked up): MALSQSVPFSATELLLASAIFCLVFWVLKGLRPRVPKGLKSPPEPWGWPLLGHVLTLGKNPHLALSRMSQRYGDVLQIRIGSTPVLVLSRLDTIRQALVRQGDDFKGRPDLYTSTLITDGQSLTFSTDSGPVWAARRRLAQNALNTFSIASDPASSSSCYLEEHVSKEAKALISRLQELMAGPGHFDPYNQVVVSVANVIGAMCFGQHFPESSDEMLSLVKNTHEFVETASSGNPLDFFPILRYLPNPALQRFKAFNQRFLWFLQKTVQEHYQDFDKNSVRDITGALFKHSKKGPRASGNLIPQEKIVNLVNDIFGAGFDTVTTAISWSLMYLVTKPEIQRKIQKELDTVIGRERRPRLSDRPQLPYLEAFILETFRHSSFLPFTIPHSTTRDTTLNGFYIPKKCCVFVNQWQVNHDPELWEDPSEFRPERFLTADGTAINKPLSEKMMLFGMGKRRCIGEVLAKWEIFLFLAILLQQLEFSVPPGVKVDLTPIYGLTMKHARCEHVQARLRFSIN
Lysosomal acid glucosylceramidase (Homo sapiens), sequence (P04062 whole entry, looked up): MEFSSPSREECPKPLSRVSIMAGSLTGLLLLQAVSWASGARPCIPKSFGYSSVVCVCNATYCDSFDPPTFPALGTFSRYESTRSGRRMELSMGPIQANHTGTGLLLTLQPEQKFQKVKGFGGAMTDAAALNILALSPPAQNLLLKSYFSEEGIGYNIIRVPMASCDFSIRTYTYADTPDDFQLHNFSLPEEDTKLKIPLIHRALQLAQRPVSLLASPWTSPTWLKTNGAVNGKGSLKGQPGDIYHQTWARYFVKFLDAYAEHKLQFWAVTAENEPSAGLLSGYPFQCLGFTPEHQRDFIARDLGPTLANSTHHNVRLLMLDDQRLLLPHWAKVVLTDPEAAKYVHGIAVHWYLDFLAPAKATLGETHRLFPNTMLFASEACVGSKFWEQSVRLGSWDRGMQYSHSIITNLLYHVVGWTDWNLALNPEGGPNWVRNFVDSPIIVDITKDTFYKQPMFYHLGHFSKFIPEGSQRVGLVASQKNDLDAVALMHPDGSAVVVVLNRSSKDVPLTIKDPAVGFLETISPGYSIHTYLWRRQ
Glucocorticoid receptor (Homo sapiens), sequence (P04150 whole entry, looked up, the tested form may be a part): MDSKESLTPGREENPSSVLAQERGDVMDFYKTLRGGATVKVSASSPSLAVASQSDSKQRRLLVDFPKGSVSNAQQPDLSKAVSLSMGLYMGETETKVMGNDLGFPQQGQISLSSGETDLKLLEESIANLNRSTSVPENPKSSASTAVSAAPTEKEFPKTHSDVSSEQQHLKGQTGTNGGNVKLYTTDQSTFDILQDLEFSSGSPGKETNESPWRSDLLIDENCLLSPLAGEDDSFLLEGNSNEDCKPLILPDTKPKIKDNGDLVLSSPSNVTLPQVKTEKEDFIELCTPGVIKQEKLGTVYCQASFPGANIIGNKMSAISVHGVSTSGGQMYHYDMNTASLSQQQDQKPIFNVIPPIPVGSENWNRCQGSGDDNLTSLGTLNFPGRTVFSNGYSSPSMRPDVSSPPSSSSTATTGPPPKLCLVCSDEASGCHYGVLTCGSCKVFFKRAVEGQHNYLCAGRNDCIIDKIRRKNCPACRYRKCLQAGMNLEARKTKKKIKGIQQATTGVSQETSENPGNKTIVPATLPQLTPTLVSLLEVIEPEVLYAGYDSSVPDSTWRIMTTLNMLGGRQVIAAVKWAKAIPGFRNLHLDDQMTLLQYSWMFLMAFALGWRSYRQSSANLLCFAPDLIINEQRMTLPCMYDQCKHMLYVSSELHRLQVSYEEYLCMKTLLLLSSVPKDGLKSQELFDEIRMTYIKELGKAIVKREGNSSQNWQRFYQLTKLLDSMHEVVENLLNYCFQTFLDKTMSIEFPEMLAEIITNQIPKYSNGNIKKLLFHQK
Cytochrome P450 2D6 (Homo sapiens), sequence (P10635 whole entry, looked up): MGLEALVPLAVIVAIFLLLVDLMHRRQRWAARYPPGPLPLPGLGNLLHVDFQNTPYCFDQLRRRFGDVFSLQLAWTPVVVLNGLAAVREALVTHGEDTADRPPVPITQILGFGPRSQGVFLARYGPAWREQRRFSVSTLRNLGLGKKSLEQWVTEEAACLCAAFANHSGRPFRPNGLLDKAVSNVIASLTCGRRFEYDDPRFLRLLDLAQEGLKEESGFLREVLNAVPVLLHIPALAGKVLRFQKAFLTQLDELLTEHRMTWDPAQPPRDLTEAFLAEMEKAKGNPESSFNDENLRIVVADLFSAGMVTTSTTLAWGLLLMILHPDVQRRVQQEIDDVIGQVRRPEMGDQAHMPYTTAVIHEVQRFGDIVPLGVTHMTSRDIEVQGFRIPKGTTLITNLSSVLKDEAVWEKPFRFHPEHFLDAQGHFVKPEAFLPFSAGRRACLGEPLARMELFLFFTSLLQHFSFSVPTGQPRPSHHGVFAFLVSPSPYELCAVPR

For the compound `COCCn1c(=O)c(-c2ccc(Cl)cc2)nc2cnc(N3CCOCC3)nc21`, the Potency was over 11.4 µM in [1], 1 µM (active) in [3], over 9.22 µM in test [6] and over 46 µM in test [7]. In addition, the figures for the activity change, negative = inhibition in test [2] and in test [4] were 9.82% and 7.69%, respectively. In test [5], the activity, negative = inhibition is 9.52%. Besides, the Potency result in [8], in test [9], in test [10], in test [11], in [12] and in test [13] was “inactive” each time. The outcome in test [14] was inactive.

As to `O=c1cnc2cnc(Oc3ccccc3)nc2n1C1CC1`, the Potency is over 11.4 µM in test [1], 7.94 µM (active) in test [3], over 9.22 µM in test [6] and over 46 µM in test [7]. Also, the activity change, negative = inhibition was -14% in test [2] and -5.78% in test [4]. In addition, the activity, negative = inhibition in [5] was -13.1%. Further, the Potency result in test [8], in test [9], in test [10], in [11], in test [12] and in test [13] was “inactive” throughout. For the same compound, the result in test [14] was inactive.

`CN(C)C(=O)c1ccc(-c2cncnc2NCc2ccccc2)cc1`: the Potency in [1] is over 11.4 µM; in test [3] it was 20 µM (active); in test [6] it was over 46 µM; in [7], over 46 µM; in test [15] it was 2.51 µM (active). In addition, the activity change, negative = inhibition is 8.88% in test [2] and -3.31% in [4]. Also, the activity, negative = inhibition in test [5] was 9.3%. Moreover, the Potency entry in test [8], in test [9], in [16], in test [10], in [11] and in [12] was “inactive” throughout. Further, the Potency entry in test [13] was “inactive”. The result in test [14] was inactive.

On to `CC(=O)NCCNc1nc(-c2ccc(C(=O)N(C)C)cc2)nc2ccccc12`, for which the values for the Potency in test [1], in [6] and in test [7] were over 11.4 µM, over 46 µM and over 46 µM, respectively. Also, the results for the activity change, negative = inhibition in test [2] and in [4] were 3.64% and 9.74%, respectively. The Potency result in test [3], in test [8], in test [9], in test [10], in [11] and in test [12] was “inactive” each time. Moreover, the Potency result in test [13] was “inactive”. In addition, the activity, negative = inhibition in [5] was 11.4%. Further, the outcome in [14] was inactive.

On to `COc1c(O)cc2oc3cc(O)c(CC=C(C)C)c(O)c3c(=O)c2c1CC=C(C)C`, for which the Potency in test [3] is 31.6 µM (active); in [7] it was over 20.6 µM; in test [17], 31.6 µM (active); in [18], 10 µM (active). The Potency entry in test [8], in [9], in [15] and in test [16] was “inactive” in each case. For the same compound, the result in test [14] was inactive.

For the compound `COc1ccc(CNc2ccnc(-c3ccc(C(=O)N(C)C)cc3)n2)c(OC)c1`, the Potency in [1] was over 11.4 µM; in test [3], 12.6 µM (active); in test [6], over 46 µM; in [7], over 46 µM; in [15], 3.98 µM (active). Moreover, the activity change, negative = inhibition is -20% in [2] and -8.82% in [4]. Further, the activity, negative = inhibition in test [5] was -4.52%. For the same compound, the Potency result in test [8], in test [9], in test [16], in test [10], in [11] and in test [12] was “inactive” in each case. Further, in [13], the Potency entry is “inactive”. For the same compound, the outcome in test [14] was inactive.
